Experiment in all cases: NCI-60 one-dose screen, 48 h (100 = growth as untreated, 0 = no growth, -100 = all killed)
Holding throughout (details): 10 µM unless noted

For test [1], the system named is SK-MEL-2 melanoma.
For test [2], the system named is EKVX NSCLC.
The test system of test [3] is SN12C renal.
Test [4] deals with UO-31 renal.
The subject of test [5] is TK-10 renal.
For test [6], the system named is ACHN renal.
Test [7] has as its system CAKI-1 renal.
The test system of test [8] is A498 renal.
The test system of test [9] is CCRF-CEM leukemia.
The test system of test [10] is MOLT-4 leukemia.

The panel holds about 83,000 compounds, 20% with a hit somewhere; the sample as a whole holds those more often.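 Cell lines were cultured in 96-well plates, exposed to a single compound concentration, and assessed for percent growth 48 hours later.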 A number with no mark means an inactive call. The source made the active and inactive calls. Rule for the calls: active = growth percent below 10; inactive = the rest.

Regarding `Cc1ccc(/C=C(\C#N)n2nnc3cc(F)c(F)cc32)cc1`, the growth is 14.8% in [1]; 30.9% in [2]; 2.07% (active) in [3]; 13.2% in test [4]; 22.4% in test [5]; 22.5% in test [6]. Moreover, the growth in test [7] was 32.6%; in test [8], 13%; in test [9], 5.57% (active); in test [10] it was -2.32% (active).

As for `CCOC(=O)c1c(C)nc2c(c1N)CC(=O)N2Cc1ccc(OC)cc1`, the growth is 51.2% in test [1]; 47.7% in test [2]; 41.1% in test [3]; 33.8% in test [4]; 0.0562% (active) in test [5]; 28.4% in test [6]. In addition, the growth in [7] was 76.4%; in test [8], 63.5%; in [9] it was 117%; in test [10], 90.3%.

Consider `O=C(Nc1ncccc1OCc1ccccc1)NC1CCCCCC1`, for which the growth in test [1] was 91.9%; in [2] it was 88.2%; in test [3], 78.6%; in test [4], 85.1%; in test [5], 94%; in test [6], 93.4%. Further, the growth in test [7] was 86.7%; in test [8], 101%; in test [9] it was 77.5%; in [10], 78.7%.

Turning to `CCc1ccc(CCC(=O)Nc2ncc(Cc3ccccc3)s2)o1`, the growth in test [1] is 44.4%; in test [2], 36.1%; in test [3], 42.3%; in test [4], 40.3%; in test [5], 63.1%; in test [6], 44.4%. Also, the growth in [7] was 33.3%; in test [8], 22.9%; in test [9], 19%; in test [10], 22.2%.

For `Cc1[nH]c(C2CC(c3ccc(C(F)(F)F)c(F)c3)=NN2c2ccccc2)c(C)c1C(=O)NCC(F)(F)F` (stereo not given), the growth in test [1] was 104%; in test [2], 69.3%; in test [3], 90.7%; in [4] it was 58.8%; in test [5], 151%; in test [6] it was 95.8%. For the same compound, the growth in test [7] is 59%; in test [8], 48.2%; in [9], 79.4%; in test [10], 58.3%.

Take `Cc1nc2cc(O)c(O)cc2cc1Oc1ccc(NC(=O)Nc2ccc(Cl)c(Cl)c2)cc1`: the growth in [1] is 77.7%; in test [2], 98.5%; in test [3], 85.6%; in test [4], 58.6%; in [5], 85.3%; in [6] it was 39%. Also, the growth in test [7] is 27.3%; in [8], 118%; in [9] it was 19.9%; in test [10] it was 12.6%.

Take `C=C1C(=O)O[C@H]2[C@H]1CC/C(COC(=O)c1ccc(C(=O)O)s1)=C\CC[C@@]1(C)O[C@@H]21`: the growth is 49.5% in test [1]; 34.2% in test [2]; -8.57% (active) in test [3]; 29% in test [4]; 13.1% in test [5]; 17.4% in test [6]. For the same compound, the growth was 8.39% (active) in test [7], 104% in [8], -28.7% (active) in test [9] and -7% (active) in test [10].

For the compound `CCN(CC)c1ccc(/C=N/NC(=O)Cc2ccc(Nc3ccnc(C(F)(F)F)c3)cc2)c(O)c1`, the growth was 56.1% in [1]; 10.5% in [2]; 40.3% in test [3]; 20.3% in [4]; 35.4% in test [5]; 19.4% in test [6]. Besides, the growth in test [7] is -20.8% (active); in test [8], 22%; in test [9], 9.9% (active); in test [10], 10.4%.

As for `Nc1nc2c(c3ncccc13)C(c1cccc(Cl)c1)Cc1ncccc1-2` (stereo not given), the growth was 25.3% in test [1]; 39.8% in test [2]; 36.7% in test [3]; 38% in [4]; 55.8% in test [5]; 45.5% in test [6]. Also, the growth was 30.2% in [7], -7.23% (active) in [8], 19.7% in test [9] and 14.5% in test [10].

Consider `CCn1c(-c2cc3c([nH]c4ccccc43)c(-c3cccc(O)c3)n2)n[nH]c1=S`, for which the growth in [1] is -22.2% (active); in test [2], 56.9%; in test [3], 63.6%; in [4], 47.3%; in test [5], 9.38% (active); in test [6] it was 61.1%. The growth is 47.9% in test [7], 35% in test [8], 28% in [9] and 25.6% in [10].

For `CCN1C(=O)N(CC)C2C1NN=c1s/c(=C\c3ccc(C(F)(F)F)cc3)c(=O)n12` (stereo not given), the growth in [1] was 56.1%; in test [2] it was 48.5%; in test [3], 24.2%; in [4], 34.3%; in test [5], 59.7%; in test [6], 27.6%. For the same compound, the growth in [7] was 25.9%; in test [8] it was 8.73% (active); in test [9] it was 5.13% (active); in test [10], 10.9%.

On to `CC/C=C\CCC/C=C1/C(=O)C=C[C@@H]1C/C=C\CCCC(=O)OC`, for which the growth was 87.3% in test [1]; 99.3% in [2]; 11.6% in [3]; 69.8% in test [4]; 100% in test [5]; 42.9% in [6]. Further, the growth in [7] is 54.1%; in test [8] it was 95.9%; in test [9] it was 3.2% (active); in test [10], 3.52% (active).

The record behind these values is PubChem BioAssay (NCI).
